Rows were chosen to be rich in hits. Some 19% of all compounds tested hit in one or more screens of this group.
HT1080 IDH1KD tx: HT-1080 IDH1 knockdown cell toxicity (counter line); HT-1080 IDH1 knockdown viability, ATP luminescence, 48 h; actives 2% (n = 360,000); Potency, µM (top dose mostly 46.1 µM), actives largely listed as cytotoxic; AID 686971
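Using the IDH1-knockdown HT-1080 line run in the same batch and compound series as the NT line, viability after 48 h at 37 °C was determined by CellTiter-Glo luminescence and expressed as % activity.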
DT40 TDP1 CPT: DT40-hTDP1 cell growth loss with CPT; chicken DT40 Tdp1-/-;hTDP1 cells + 20 nM CPT, ATP luminescence, 48 h; Potency, µM (highest dose often 46.2 µM), usual class: inhibitors; actives 12% (n = 420,000); AID 686979; note: nearly all actives have a fitted effect of over 55% in size
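Cell growth measured by CellTiter-Glo luminescence after a minimum 48 h, 37 C compound exposure with 20 nM CPT in Tdp1-knockout DT40 cells stably expressing hTDP1, seeded 400/well; qHTS titration format.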
HT1080-NT tox: kills 2HG-producing HT-1080-NT fibrosarcoma cells. HT-1080-NT fibrosarcoma viability, CellTiter-Glo ATP luminescence, 48 h. Potency, µM (top dose mostly 46.1 µM), hits mostly cytotoxic. actives 1.6% (n = 360,000);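 note: NT is the 2HG producing partner of a matched IDH1 knockdown line; nearly all actives have a fitted effect of over 55% in size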
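Fibrosarcoma NT cells, 750 per well in 5% FBS RPMI, were exposed to compound for 48 hours. Viability: CellTiter-Glo luminescence.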
DT40 TDP1 no CPT: qHTS for Inhibitors of human tyrosyl-DNA phosphodiesterase 1 (TDP1): qHTS in cells in absence of CPT; DT40 Tdp1-/- hTDP1 cells, no CPT, ATP luminescence, 48 h; Potency, µM (series often up to 46.2 µM), hits mostly inhibitors; actives 15% (n = 420,000); AID 686978, 2013; note: nearly all actives have a fitted effect of over 55% in size
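Luminescent ATP content (CellTiter-Glo) served as the growth readout. Knockout chicken DT40 cells expressing human TDP1 were exposed to compounds without camptothecin for a minimum 48 hr at 37 °C.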
IL1B secr inh: blocks inflammasome-driven IL-1 beta release. actives 4.7% (n = 360,000). activity change, % at 57.5 µM. THP-1 LPS/ATP IL-1B secretion, AlphaLISA, 16 h; stronger effect = lower value; in the data active = activity change below about -50%; inconclusive = mostly about -30% to -49%
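Secreted IL-1B measured by AlphaLISA bead assay after 16 h compound exposure of THP-1 cells; compounds (final up to 57.5 uM) added 1 h before LPS (250 ng/mL) and ATP (1.25 mM) stimulation; lower signal means less secretion.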
ELG1 DNA repair: inhibitors of ELG1-dependent DNA repair in HEK293T cells; HEK293T ELG1-luciferase reporter, luminescence, 16 h; DNA damage induced by 5-fluorouridine; Potency, µM (doses to about 46.1 µM), most hits filed as inhibitors; actives 2.3% (n = 330,000); note: nearly all actives have a fitted effect of over 55% in size
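In this reporter screen, reduction of luminescence relative to DMSO vehicle indicated activity. Compounds and 5-fluorouridine were added together to 2,000 cells per well, incubated for 16 hr at 37 °C, then developed with ONE-Glo.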
Numbers stand for hits; n = inactive; u = inconclusive; x = no result given; [ ] = another dose, or the depositor's remark. Unless noted, calls come from the whole dose curve; as a rule, active = well fitted curve in the direction sought with a large enough effect; inconclusive = small, poorly fitted or top-dose-only effect, or another doubt; inactive = no such curve, though single readings can be large; an effect the other way counts as inactive or inconclusive.

SMILES	HT1080 IDH1KD tx	DT40 TDP1 CPT	HT1080-NT tox	DT40 TDP1 no CPT	IL1B secr inh	ELG1 DNA repair
Cc1c([N+](=O)[O-])cnc2ccccc12	x	n	x	u	x	x
Cc1ccc(-c2csc3ncnc(N4CCN(C(=O)c5ccco5)CC4)c23)cc1	u	u	u	u	n	16.4µM
COc1ccc(-c2ccnc(-n3ncc(C(=O)NCc4cccnc4)c3C3CC3)n2)cc1F	x	n[9.04 µM]	x	16µM	x	x
CNc1ccc(-c2cccc(CO)c2)cn1	n	u	n	n	n	x
Cc1ccc(-n2cc(C(=O)c3cc(Cl)ccc3O)cc(C#N)c2=O)cc1	n	20.6µM	n	23.1µM	n	n
COc1cccc(N2CCN(C(=O)CC(C)(C)CC3=NS(=O)(=O)c4ccccc4N3)CC2)c1	n	15µM	n	4.6µM	n	u
Nc1cc(Cl)ccc1C(=O)OCC(=O)NCc1cccs1	n	u	n	u	-85	u
CCCNC(=O)[C@H]1O[C@@H]1C(=O)N[C@H](C(=O)N1CCC[C@H]1C(=O)OC)[C@@H](C)CC	x	1.92µM	x	2.42µM	x	x
O=C(c1ccc(Cl)c([N+](=O)[O-])c1)N(Cc1cccc(Cl)c1)C1CCS(=O)(=O)C1 (stereo unspecified)	n	u	n	u	-93	n
COc1cc(/C=N/NC(N)=S)ccc1OCC(=O)N1CCOCC1	n	n	n	n	n	n
O=C(CCC(=O)OCc1ccc(Br)cc1)Nc1ccccc1	n	16µM	n	u	n	n
CS(=O)(=O)N(CC(=O)Nc1ccc(CC#N)cc1)c1ccc(C23CC4CC(CC(C4)C2)C3)cc1	10µM	u	u	16.4µM	u	u
C[C@H]1CN([C@@H](C)CO)S(=O)(=O)c2ccc(Br)cc2O[C@H]1CN(C)S(=O)(=O)c1ccccc1	n	16.4µM	n	16.4µM	n	x
CC(C)Cc1nc(SCC(=O)N2CCCCC2)c2c(=O)n(C)c(=O)n(C)c2n1	n	u	n	u	n	n
O=C(NCc1ccccn1)C1CC(c2ccc(F)cc2)=NO1 (stereo unspecified)	n	n	n	n	n	n
CCN(CC)c1ccc2cc(S(=O)(=O)c3ccc(C)cc3)c(=O)oc2c1	n	u	n	u	n	n
CN(C)c1ccc(O)c2c1CC1CC3C(N(C)C)C(=O)C(C(N)=O)=C(O)[C@@]3(O)C(=O)C1=C2O (stereo partly specified)	x	2.1µM	x	1.8µM	n	x
Cc1ccc(C)c(NC(=O)c2cc(=O)c3cc(C)cc(C)c3o2)c1	x	n	x	n	x	x
O=C(NC1CCCCCCC1)c1ccc(Br)o1	n	n	n	4.61µM	n	u
Cc1cccc2cc(C#N)c(SCC(=O)N3CC(=O)Nc4ccccc43)nc12	u	2.6µM	u	2.1µM	n	u
CCOC(=O)c1cccc(NC(=O)CCn2c(-c3ccc(F)cc3)cc(C(=O)OCC)c2C)c1	x	21µM	x	13µM	x	x
CCc1ccc(Nc2nnc(SCC(=O)Nc3sccc3C(N)=O)s2)cc1	u	u	n	u	n	u
O=C(Nc1nc(-c2cc(Cl)sc2Cl)cs1)c1ccc(Br)s1	n	18µM	n	16µM	n	n
Cn1cc(C(CO)Cc2ccccc2)c2ccccc21 (stereo unspecified)	n	u	n	u	n	n
COc1ccc(C2(c3ccc(OC)cc3)NC(=O)N(CC(=O)Nc3cc(C)ccc3OC)C2=O)cc1	u	18µM	n	u	n	n
SMILES	HT1080 IDH1KD tx	DT40 TDP1 CPT	HT1080-NT tox	DT40 TDP1 no CPT	IL1B secr inh	ELG1 DNA repair
Cc1c(CC(=O)N2C[C@H]3C[C@@H](C2)c2cccc(=O)n2C3)c(=O)oc2cc3occ(C(C)(C)C)c3cc12	n	u	n	u	n	n
Cc1ccc(NC(=O)c2c3c(nc4ccccc24)CCC3)cc1	n	n	n	n	n	n
CCCCCCc1nc2ccccc2c(=O)n1NC(=O)c1c(O)c2c(n(CC(C)C)c1=O)CCCC2	n	4.61µM	n	3.26µM	n	n
Cc1cc(C)cc(OCC(=O)Nc2ccncc2)c1	n	n	n	u	n	16µM
Cc1ccc(-c2cc(-c3ccc(F)cc3)n[nH]2)c(O)c1	18µM	u	26µM	u	-61	u
CCOC(=O)c1c(C)n(-c2ccccc2)c2ccc(O)cc12	n	n	n	u	n	n
Cn1c(=O)c([N+](=O)[O-])c(NCC(O)c2ccccc2)c2ccccc21 (stereo unspecified)	n	u	n	18µM	n	n
OC(COc1c(F)cc(Br)cc1F)CN1CCN(c2ccc(F)cc2)CC1 (stereo unspecified)	n[9.24 µM]	u	n	18µM	n	n
CCOc1ccc2oc(C(=O)O)c(C)c2c1	n	n	n	n	n	u
CCOc1ccc(C(=O)N2CCCCC2CCN2CCOCC2)cc1 (stereo unspecified)	x	n	x	n	x	x
O=C(O)[C@H]1CN[C@H](C(=O)O)C1	x	n	x	n	x	x
Cc1ccc(/C=C(\C#N)C(=O)Nc2cccc(Cl)c2)o1	x	1.3µM	x	n	x	x
CN(Cc1ccccc1)S(=O)(=O)c1ccc(Cl)c(C(=O)NCCCN2CCOCC2)c1	n	n	n	u	n	n
COc1ccc(Sc2nnc(Cc3ccccc3)c3ccccc23)cc1	u	u	n	u	x	n
S=C(Nc1ccc(Br)cc1)N1CCN(c2ccccn2)CC1	n	n	n	n	n	n
C=CCN(C(=O)CNC(=O)c1cccs1)C(C(=O)NC1CCCCC1)c1cccnc1 (stereo unspecified)	n	n	n	n	n	n
CN(C(=O)c1cc(-c2ccccc2O)on1)c1ccccc1	x	n	x	u	x	x
O=C(Nc1cccc(F)c1)N1CC2(CCN(C(=O)c3ccco3)CC2)C1	x	n	x	n	x	x
CCCCCCCCCCOC(=O)Cn1c(COc2ccccc2C)[n+](C)c2ccccc21	12µM	1.6µM	23µM	1µM	-97	u
CCN(CC(=O)Nc1ccc2c(c1)OCCO2)C(=O)CCc1ccccc1Cl	n	n	n	u	n	n
Cc1ccc(S(=O)(=O)Oc2cccc([N+](=O)[O-])c2)cc1	n	10µM	n	u	n	x
